From PubChem BioAssay (NCATS) come the findings set out here.

The target of experiment [1] is Beta-2 adrenergic receptor (Homo sapiens) (UniProt P07550). The experiment is described as follows: qHTS validation assay of beta-arrestin-biased ligands of beta2-adrenergic receptor (AID 485366). An outline of the steps:
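Agonism was measured as beta-arrestin recruitment to recombinant beta2-AR, releasing tTA to drive luciferase. Cells were exposed for 18 hr at 37 degrees C to a series up to 46 microM. %Activity from corrected luminescence gave concentration-response curves.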
On the technique in general: Quantitative high-throughput screening tests each substance at several concentrations.

In experiment [2] the target is ATP-dependent 6-phosphofructokinase (Trypanosoma brucei brucei) (UniProt O15648). Description: qHTS Validation Assay to Find Inhibitors of T. brucei phosphofructokinase (AID 485368). An outline of the steps:
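ADP-Glo luminescence, two-step: residual ATP depleted, then ADP converted to ATP for luciferase. Enzyme 1.25 nM, F6P 0.5 mM, ATP 0.1 mM, pH 8.0 TEA buffer, 45 min RT. Curves fitted and classed by quality and efficacy.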

Experiment [3] is described as follows: Quantitative high throughput screen for delayed death inhibitors of the malarial parasite plastid, 96 hour incubation (AID 488745). Note: nearly all actives have a fitted effect of over 70% in size. Note: potency is the fitted concentration of half-maximal effect. An outline of the steps: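 Decreased firefly luciferase luminescence indicates inhibited growth of reporter-integrated P. falciparum after two generations (96 h, 37 C, 5% CO2). Infected erythrocytes at 0.1% parasitemia, 2% hematocrit, in Albumax-supplemented RPMI 1640.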

Experiment [4] is described as follows: Quantitative high throughput screen for delayed death inhibitors of the malarial parasite plastid, 48 hour incubation (AID 488752). Note: nearly all actives have a fitted effect of over 65% in size. Note: potency is the fitted concentration of half-maximal effect. An outline of the steps: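 One-generation (48 h) growth assay: a decrease in luciferase signal from an integrated reporter in P. falciparum-infected red cells (0.1% parasitemia, 2% hematocrit) after compound exposure at 37 C indicates parasite inhibition.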

For experiment [5], the target named is Thioredoxin reductase 1, cytoplasmic (Rattus norvegicus) (UniProt O89049). Description: qHTS Assay for Substrates of Mammalian Selenoprotein Thioredoxin Reductase 1 (TrxR1) (AID 488772).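 Note: series mostly up to about 57 µM; a drop in NADPH fluorescence below the no-compound background marks a TrxR1 substrate.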 An outline of the steps:
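In this dual-purpose format, potential substrates are identified from the first fluorescence read after selenite addition, not from the 8-minute delta. Rat enzyme is preincubated with NADPH and then with compound at ~22 deg C.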

Experiment [6] has the same target. The experiment is described as follows: qHTS Assay for Inhibitors of Mammalian Selenoprotein Thioredoxin Reductase 1 (TrxR1) (AID 488773).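 Note: drop in NADPH fluorescence over an 8 min run after selenite addition; series mostly up to about 57 µM; nearly all actives have a fitted effect of over 40% in size.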 The settings on record: Potency: inhibition. An outline of the steps: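 Inhibition is scored from the loss of NADPH fluorescence between first and last reads of an 8-min kinetic run. Selenite (400 uM) was the substrate, added after 15 min compound preincubation at room temperature.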

Experiment [7] deals with Flap endonuclease 1 (Homo sapiens) (UniProt P39748). Description: qHTS Validation Assay for the Inhibitors of Human Flap endonuclease 1 (FEN1) (AID 488816). The procedure, abridged: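 Enzyme reagent 10 nM; cpds pinned; 15 min RT preinc.; substrate 50 nM final; reads t=0 and 15 min; no-enzyme buffer wells as neg. control; normalized data, 4-parameter Hill fit.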
The target in experiment [8] is M-phase phosphoprotein 8 (Homo sapiens) (UniProt Q99549). The experiment is described as follows: qHTS Validation Assay for Inhibitors for MPP8 Chromodomain Interactions with Methylated Histone Tails (AID 488949). Note: nearly all actives have a fitted effect of over 55% in size. Note: potency is the fitted concentration of half-maximal effect. An outline of the steps: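 AlphaScreen proximity signal from streptavidin donor and Ni-chelate acceptor beads (10 ug/mL each) reported binding of MPP8 to trimethyl-K9 H3(1-18) peptide, both at 50 nM. The complex formed 30 min before a 30 min compound exposure at room temperature, in PBS pH 7.4.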

Experiment [9] has as its target Chromobox protein homolog 1 (Homo sapiens) (UniProt P83916). Description: qHTS Validation Assay for Inhibitors of HP1-beta Chromodomain Interactions with Methylated Histone Tails (AID 488953). Note: nearly all actives have a fitted effect of over 50% in size. Note: potency is the fitted concentration of half-maximal effect. An outline of the steps: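 AlphaScreen proximity signal from streptavidin donor and nickel chelate acceptor beads (final 10 ug/mL) after 30 min dark incubation. Compounds had 30 min at room temperature with preformed complex of 50 nM HP1-beta and 50 nM b-H3(1-18)K9me3 in PBS pH 7.4 with 0.01% Tween-20.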

The target in experiment [10] is Methanococcus maripaludis chaperonin (MmCpn) (UniProt Q6LX38). The experiment is described as follows: High-Throughput Screening for Modulators of Cytosolic Chaperonin Activity: MmCpn Primary Screen (AID 488978).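 Note: 50 nM MmCpn enzyme hydrolysing 30 µM ATP at 37 °C.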 An outline of the steps: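 ATPase activity of 50 nM MmCpn was assayed with 30 uM ATP, 10 minutes at 37C, after a 5 min compound preincubation at room temperature. ADP production was read as HTRF emission at 590 and 665 nm.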

The structures appear in SMILES notation. Records with an inconclusive call do not appear. Where a structure was tested more than once in an assay, its records may differ in their call. Activity calls are given as the source filed them. Calls come from the whole dose curve; as a rule, active = well fitted curve in the direction sought with a large enough effect; inconclusive = small, poorly fitted or top-dose-only effect, or another doubt; inactive = no such curve, though single readings can be large; an effect the other way counts as inactive or inconclusive.

Chain of Thioredoxin reductase 1, cytoplasmic (Rattus norvegicus) (O89049 whole entry, looked up): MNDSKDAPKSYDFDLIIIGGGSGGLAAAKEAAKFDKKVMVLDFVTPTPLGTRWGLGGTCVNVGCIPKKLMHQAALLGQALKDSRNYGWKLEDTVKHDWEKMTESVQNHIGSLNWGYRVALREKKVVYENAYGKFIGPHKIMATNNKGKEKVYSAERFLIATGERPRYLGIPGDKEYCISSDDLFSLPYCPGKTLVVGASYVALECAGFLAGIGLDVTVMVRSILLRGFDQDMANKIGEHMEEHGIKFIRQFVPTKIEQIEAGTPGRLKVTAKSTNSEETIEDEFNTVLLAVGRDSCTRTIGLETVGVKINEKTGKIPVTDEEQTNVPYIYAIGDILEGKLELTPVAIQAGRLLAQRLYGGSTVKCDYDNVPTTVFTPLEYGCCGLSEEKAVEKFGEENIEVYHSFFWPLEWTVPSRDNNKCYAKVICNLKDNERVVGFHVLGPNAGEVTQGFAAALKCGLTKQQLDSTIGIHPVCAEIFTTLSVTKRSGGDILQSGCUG
Chain of Methanococcus maripaludis chaperonin (MmCpn) (Q6LX38 1-543): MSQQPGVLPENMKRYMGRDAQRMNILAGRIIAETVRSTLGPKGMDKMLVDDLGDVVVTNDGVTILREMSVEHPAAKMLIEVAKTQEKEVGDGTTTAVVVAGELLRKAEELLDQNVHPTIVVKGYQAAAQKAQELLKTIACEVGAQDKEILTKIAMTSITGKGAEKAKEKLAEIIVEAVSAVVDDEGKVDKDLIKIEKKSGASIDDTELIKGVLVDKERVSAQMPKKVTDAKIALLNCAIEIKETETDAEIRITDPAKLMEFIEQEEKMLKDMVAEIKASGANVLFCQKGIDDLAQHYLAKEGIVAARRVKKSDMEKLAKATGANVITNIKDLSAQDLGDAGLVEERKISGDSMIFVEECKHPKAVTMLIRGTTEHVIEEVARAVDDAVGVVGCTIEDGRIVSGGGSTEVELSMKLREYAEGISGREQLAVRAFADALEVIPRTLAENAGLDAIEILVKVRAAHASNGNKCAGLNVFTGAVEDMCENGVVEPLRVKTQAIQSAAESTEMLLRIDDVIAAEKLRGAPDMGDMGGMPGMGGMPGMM
Chain of Flap endonuclease 1 (Homo sapiens) (P39748 whole entry, looked up): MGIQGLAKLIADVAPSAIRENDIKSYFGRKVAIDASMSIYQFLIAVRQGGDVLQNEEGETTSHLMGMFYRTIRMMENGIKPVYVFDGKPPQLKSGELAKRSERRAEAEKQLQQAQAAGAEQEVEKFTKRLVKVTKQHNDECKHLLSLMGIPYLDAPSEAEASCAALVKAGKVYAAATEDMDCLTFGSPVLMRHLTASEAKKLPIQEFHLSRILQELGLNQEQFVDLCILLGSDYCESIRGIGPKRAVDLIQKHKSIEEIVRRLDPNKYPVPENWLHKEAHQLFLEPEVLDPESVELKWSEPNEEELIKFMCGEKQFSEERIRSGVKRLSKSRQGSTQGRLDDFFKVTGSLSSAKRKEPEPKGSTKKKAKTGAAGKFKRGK
Chain of Chromobox protein homolog 1 (Homo sapiens) (P83916 whole entry, looked up): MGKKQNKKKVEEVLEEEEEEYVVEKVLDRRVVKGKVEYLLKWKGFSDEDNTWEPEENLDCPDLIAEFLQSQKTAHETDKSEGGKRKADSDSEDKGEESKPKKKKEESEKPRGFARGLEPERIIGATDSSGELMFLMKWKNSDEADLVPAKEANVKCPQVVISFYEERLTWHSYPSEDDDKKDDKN
Chain of Beta-2 adrenergic receptor (Homo sapiens) (P07550 whole entry, looked up): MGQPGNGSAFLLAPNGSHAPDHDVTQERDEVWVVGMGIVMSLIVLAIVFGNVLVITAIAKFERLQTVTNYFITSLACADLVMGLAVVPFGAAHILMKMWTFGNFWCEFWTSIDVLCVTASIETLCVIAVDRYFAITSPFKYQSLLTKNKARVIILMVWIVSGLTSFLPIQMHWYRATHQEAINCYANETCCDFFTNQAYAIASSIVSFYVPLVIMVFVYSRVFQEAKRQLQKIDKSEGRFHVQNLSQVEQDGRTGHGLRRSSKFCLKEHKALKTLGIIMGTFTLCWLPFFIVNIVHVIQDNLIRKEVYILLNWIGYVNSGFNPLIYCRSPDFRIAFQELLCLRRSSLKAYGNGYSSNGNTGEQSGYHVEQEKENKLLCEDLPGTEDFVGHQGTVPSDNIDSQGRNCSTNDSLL
Chain of M-phase phosphoprotein 8 (Homo sapiens) (Q99549 whole entry, looked up): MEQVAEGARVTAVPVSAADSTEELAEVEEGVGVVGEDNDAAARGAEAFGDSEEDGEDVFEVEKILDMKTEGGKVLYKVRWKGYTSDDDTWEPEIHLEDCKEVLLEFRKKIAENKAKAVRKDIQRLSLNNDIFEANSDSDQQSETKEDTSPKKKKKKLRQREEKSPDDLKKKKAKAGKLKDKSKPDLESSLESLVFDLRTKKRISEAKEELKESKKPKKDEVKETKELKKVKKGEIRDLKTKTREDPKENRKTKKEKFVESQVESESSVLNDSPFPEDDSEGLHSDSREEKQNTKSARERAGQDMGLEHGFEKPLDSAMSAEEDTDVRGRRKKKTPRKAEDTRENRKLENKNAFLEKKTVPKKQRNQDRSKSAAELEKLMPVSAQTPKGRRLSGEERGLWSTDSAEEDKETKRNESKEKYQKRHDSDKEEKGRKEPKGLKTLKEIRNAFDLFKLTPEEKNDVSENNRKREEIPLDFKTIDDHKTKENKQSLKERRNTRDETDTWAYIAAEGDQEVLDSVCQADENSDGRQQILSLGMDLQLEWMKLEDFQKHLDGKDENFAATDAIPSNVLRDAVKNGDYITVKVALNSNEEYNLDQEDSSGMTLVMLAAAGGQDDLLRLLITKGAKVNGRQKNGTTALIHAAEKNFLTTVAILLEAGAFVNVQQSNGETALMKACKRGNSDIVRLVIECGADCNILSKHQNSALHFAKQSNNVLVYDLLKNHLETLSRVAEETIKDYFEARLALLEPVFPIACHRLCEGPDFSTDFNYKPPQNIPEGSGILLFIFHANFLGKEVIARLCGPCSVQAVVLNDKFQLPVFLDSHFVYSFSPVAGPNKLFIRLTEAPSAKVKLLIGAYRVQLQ
Chain of ATP-dependent 6-phosphofructokinase (Trypanosoma brucei brucei) (O15648 whole entry, looked up): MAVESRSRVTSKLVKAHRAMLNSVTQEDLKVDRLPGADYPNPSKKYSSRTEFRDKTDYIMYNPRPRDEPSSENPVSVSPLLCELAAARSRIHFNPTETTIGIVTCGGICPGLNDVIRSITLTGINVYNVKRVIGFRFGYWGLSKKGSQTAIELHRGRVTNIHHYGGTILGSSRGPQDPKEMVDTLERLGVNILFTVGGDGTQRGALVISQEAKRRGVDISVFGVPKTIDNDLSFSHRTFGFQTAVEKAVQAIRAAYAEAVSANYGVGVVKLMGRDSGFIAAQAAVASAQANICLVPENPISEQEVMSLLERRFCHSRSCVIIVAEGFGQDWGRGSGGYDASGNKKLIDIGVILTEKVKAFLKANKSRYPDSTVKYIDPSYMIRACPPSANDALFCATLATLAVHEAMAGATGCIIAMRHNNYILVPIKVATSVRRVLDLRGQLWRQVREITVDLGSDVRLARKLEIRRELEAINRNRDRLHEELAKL

With `CCCCC[C@H](CC(=O)NO)C(=O)N[C@H](C(=O)N1CCC[C@H]1CO)C(C)C`, the molecule was classed as inactive in experiment [1], in [5] and in experiment [10]. For the same molecule, the Potency result in experiment [2], in experiment [6], in [7], in experiment [8] and in [9] was “inactive” throughout. In addition, the Potency in [3] was 1170 nM (active); in experiment [4], 2940 nM (active).
`NCC(O)(CS(=O)(=O)O)c1ccc(Cl)cc1` (stereo not given): the call in experiment [1], in experiment [5] and in experiment [10] was inactive. In addition, the Potency result in [2], in experiment [3], in experiment [4], in experiment [6], in [7] and in experiment [8] was “inactive” each time.
As for `CC(/C=C/c1cccc(Oc2ccc(F)cc2)c1)N(O)C(N)=O` (stereo not given), the call in experiment [1], in experiment [5] and in [10] was inactive. Moreover, the Potency result in experiment [2], in [3], in experiment [4], in experiment [7], in experiment [8] and in experiment [9] was “inactive” each time.
Consider `Cn1c(=O)[nH]c2ncn(C)c2c1=O`, for which the result in [1], in experiment [5] and in experiment [10] was inactive. In addition, the Potency result in [2], in experiment [3], in experiment [4], in experiment [6], in experiment [7] and in [8] was “inactive” throughout. Moreover, in experiment [9], the Potency result was “inactive”.
With `N=C(N)SCCc1cnc[nH]1`, the result in experiment [1] and in experiment [5] was inactive. The Potency entry in [2], in experiment [3], in experiment [4], in experiment [6], in experiment [7] and in experiment [8] was “inactive” throughout.
For the molecule `COc1cc(C(O)CO)ccc1O` (stereo not given), the molecule was called inactive in experiment [1], in [5] and in experiment [10]. The Potency entry in [2], in experiment [3], in experiment [4], in experiment [7], in experiment [8] and in experiment [9] was “inactive” throughout.
Consider `COCc1nc2c([nH]1)c(=O)n(C)c(=O)n2CC(C)C`, for which the molecule was called inactive in [1], in [5] and in [10]. The Potency entry in [2], in [3], in experiment [4], in [6], in experiment [8] and in experiment [9] was “inactive” throughout.
As to `O=C(O)c1cccnc1C(=O)O`, the call in experiment [1], in experiment [5] and in experiment [10] was inactive. The Potency result in experiment [2], in experiment [3], in [4], in experiment [6], in experiment [7] and in experiment [8] was “inactive” throughout.
On to `Clc1nccc2c1ccc1ccccc12`, for which the result in experiment [1], in [5] and in [10] was inactive. Moreover, the Potency result in [2], in experiment [3], in experiment [4], in [6], in experiment [7] and in experiment [8] was “inactive” throughout. Also, in experiment [9], the Potency result is “inactive”.
As for `N=C(N)c1ccccc1`, the call in experiment [1], in experiment [5] and in [10] was inactive. For the same molecule, the Potency result in experiment [2], in experiment [3], in experiment [4], in experiment [6], in [7] and in experiment [8] was “inactive” in each case. Moreover, the Potency result in experiment [9] was “inactive”.
Turning to `N=C(N)c1ccc(N)cc1`, the outcome in [1], in experiment [5] and in experiment [10] was inactive. For the same molecule, the Potency result in [2], in [3], in experiment [4], in experiment [6], in [8] and in experiment [9] was “inactive” in each case.
In the case of `CC(=O)N[C@@H](Cc1c[nH]c2ccccc12)C(=O)OCc1cc(C(F)(F)F)cc(C(F)(F)F)c1`, the call in experiment [1], in [5] and in experiment [10] was inactive. Besides, the Potency result in experiment [2], in [3], in experiment [4], in experiment [6], in experiment [7] and in [8] was “inactive” in each case.
As for `CCCCCCCCCCCCCCSCC(=O)O`, the outcome in [1], in experiment [5] and in experiment [10] was inactive. Besides, the Potency entry in [2], in [3], in [4], in [6] and in experiment [7] was “inactive” each time. The Potency in [8] is 31.6 µM (active) and inactive; in experiment [9] it was 50100 nM (active).
Take `C#CC(N)CCC(=O)O` (stereo not given): the result in experiment [1], in experiment [5] and in experiment [10] was inactive. The Potency result in experiment [2], in experiment [3], in experiment [4], in experiment [6], in experiment [7] and in [8] was “inactive” throughout. For the same molecule, in experiment [9], the Potency entry was “inactive”.
Turning to `N[C@@H](Cc1ccc(O)c(I)c1)C(=O)O`, the result in experiment [1], in experiment [5] and in experiment [10] was inactive. The Potency entry in experiment [2], in experiment [3], in experiment [4], in experiment [6], in experiment [7] and in [8] was “inactive” in each case. In addition, the Potency entry in [9] is “inactive”.
Regarding `CC(C)Cn1c(=O)n(C)c(=O)c2[nH]cnc21`, the molecule was called inactive in experiment [1], in [5] and in experiment [10]. Further, the Potency entry in experiment [2], in experiment [3], in [4], in [8] and in [9] was “inactive” each time.
On to `O=C(O)CCC(=O)N1CCCC1C(=O)O` (stereo not given), for which the call in experiment [1], in experiment [5] and in experiment [10] was inactive. Besides, the Potency entry in experiment [2], in experiment [3], in experiment [7], in [8] and in experiment [9] was “inactive” throughout.
`COc1ccccc1N1CCN(CCCCNC(=O)c2ccc3ccccc3c2)CC1`: the molecule was classed as inactive in experiment [1], in experiment [5] and in experiment [10]. For the same molecule, the Potency result in [2], in experiment [6], in experiment [7] and in experiment [8] was “inactive” in each case. The Potency in experiment [3] is 2940 nM (active).
Turning to `COc1cc(CNC(=O)CCCCCCC(C)C)ccc1O`, the molecule was called inactive in [1], in [5] and in experiment [10]. The Potency result in experiment [2], in [3], in experiment [6], in [7], in [8] and in [9] was “inactive” in each case.
Turning to `CCCC[C@@]1(C2CCCC2)Cc2cc(OCC(=O)O)c(Cl)c(Cl)c2C1=O`, the call in experiment [1] and in [10] was inactive. For the same molecule, the Potency entry in experiment [2], in experiment [3], in experiment [6], in experiment [8] and in experiment [9] was “inactive” throughout.
Consider `CCC1(O)CC2CN(CCc3c([nH]c4ccccc34)[C@@](C(=O)OC)(c3cc4c(cc3OC)N(C)C3[C@]45CCN4CC=C[C@@](CC)([C@@H](OC(C)=O)[C@]3(O)C(=O)OC)[C@H]45)C2)C1` (stereo not given in full), for which the outcome in experiment [1] and in experiment [10] was inactive. Moreover, the Potency result in experiment [2], in [7] and in experiment [8] was “inactive” each time. The Potency in [3] is 522 nM (active); in [4], 586 nM (active).
For `CC(N)=O`, the molecule was classed as inactive in experiment [1], in experiment [5] and in experiment [10]. The Potency entry in experiment [2], in experiment [3], in experiment [6], in experiment [8] and in [9] was “inactive” in each case.
In the case of `Cn1c(=O)c2[nH]c(-c3ccc(S(=O)(=O)O)cc3)nc2n(C)c1=O`, the molecule was called inactive in [1], in experiment [5] and in [10]. Also, the Potency result in experiment [2], in experiment [3], in experiment [6], in experiment [8] and in experiment [9] was “inactive” each time.
For the molecule `COc1ccc(-c2ccc(N)[n+](CCCC(=O)O)n2)cc1`, the molecule was classed as inactive in experiment [1], in experiment [5] and in [10]. Further, the Potency result in experiment [2], in experiment [4], in experiment [6], in experiment [7], in experiment [8] and in experiment [9] was “inactive” throughout.
For the molecule `O=c1[nH]c(=O)c2nc3ccccc3nc2[nH]1`, the molecule was classed as inactive in experiment [1] and in [5]. The Potency result in experiment [2], in experiment [3], in experiment [4], in [8] and in [9] was “inactive” each time.
